The results in this text go back to PubChem BioAssay (NCATS).

Records with an inconclusive call do not appear. Calls of active or inactive are those of the source. Calls follow the shape of the dose curve; as a rule, active = well fitted inhibition curve with a large enough effect; inconclusive = small, poorly fitted or top-dose-only effect, or effect the other way; inactive = flat fitted curve, though single readings scatter.

Sequence of ATP-dependent 6-phosphofructokinase (Trypanosoma brucei brucei) (O15648 whole entry, looked up): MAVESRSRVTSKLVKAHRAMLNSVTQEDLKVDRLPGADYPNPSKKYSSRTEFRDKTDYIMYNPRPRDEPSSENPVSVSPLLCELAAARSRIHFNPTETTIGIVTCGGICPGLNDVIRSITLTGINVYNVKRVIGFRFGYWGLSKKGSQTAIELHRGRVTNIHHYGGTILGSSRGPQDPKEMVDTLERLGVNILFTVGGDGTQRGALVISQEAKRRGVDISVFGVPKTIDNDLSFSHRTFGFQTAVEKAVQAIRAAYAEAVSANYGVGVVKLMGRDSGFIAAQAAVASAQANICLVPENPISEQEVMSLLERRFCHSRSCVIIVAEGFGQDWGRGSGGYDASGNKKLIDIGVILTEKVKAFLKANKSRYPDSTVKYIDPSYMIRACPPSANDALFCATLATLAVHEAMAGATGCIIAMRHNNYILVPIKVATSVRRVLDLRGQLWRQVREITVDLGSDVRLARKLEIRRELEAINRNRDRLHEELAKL

The assay deals with ATP-dependent 6-phosphofructokinase (Trypanosoma brucei brucei) (UniProt O15648). The assay is described as follows: qHTS Assay to Find Inhibitors of T. brucei phosphofructokinase: hit validation (AID 492961).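 Also: luminescence reports ADP formed as PFK phosphorylates fructose-6-phosphate with ATP.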 Conditions: T. brucei PFK, ADP-Glo luminescence; series mostly up to 51.4 µM. The method, boiled down:
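Percent activity derived from corrected luminescence, normalized between 0x and 1x enzyme controls, then fitted to concentration-response curves. Conditions: 1.25 nM PFK, 0.1 mM ATP, 0.5 mM F6P, 45 min RT.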
For orientation: In qHTS, concentration-response curves come from the screen itself.
Take `CCCN1CCCC[C@H]1C(=O)Nc1c(C)cccc1C`: the compound was called inactive.

Turning to `CC(C)(C(=O)c1cccnc1)c1cccnc1`, the compound was classed as inactive. Regarding `O=C(O)CCCCC(=O)O`, the call was inactive. The entry for `CC/C(=C(/CC)c1ccc(O)cc1)c1ccc(O)cc1` is “inactive”. With `Cc1cccc(C)c1NC(=O)CN1CCN(CCCC(c2ccc(F)cc2)c2ccc(F)cc2)CC1`, the compound was classed as inactive. With `O=C(CCCN1CCC(O)(c2ccc(Br)cc2)CC1)c1ccc(F)cc1`, the result was inactive. Turning to `CN(C)CCCOc1nn(Cc2ccccc2)c2ccccc12`, the result was inactive. As to `Cc1ccc(C(=O)C(C)CN2CCCCC2)cc1` (centres undefined), the result was inactive.

On to `CCCCC1=NC2(CCCC2)C(=O)N1Cc1ccc(-c2ccccc2-c2nn[nH]n2)cc1`, for which the compound was classed as inactive. In the case of `COC(=O)[C@@H]1CC2=CC(=O)CC[C@]2(C)[C@@]23O[C@@H]2C[C@@]2(C)[C@@H](CC[C@@]24CCC(=O)O4)[C@H]13`, the compound was called inactive. The entry for `CC(=O)OCC(=O)NCCCOc1cccc(CN2CCCCC2)c1` is “inactive”; for `O=C(Nc1ccc(Oc2ccc(Cl)cc2)c(Cl)c1)c1cc(I)cc(I)c1O` it is “inactive”; for `O=C1c2ccccc2C(=O)C1c1ccccc1` it is “inactive”. `C#C[C@]1(OC(C)=O)CC[C@H]2[C@@H]3CCC4=C[C@@H](OC(C)=O)CC[C@@H]4[C@H]3CC[C@@]21C`: the result was inactive.

Turning to `CCCCc1nc(Cl)c(CO)n1Cc1ccc(-c2ccccc2-c2nn[nH]n2)cc1`, the compound was called inactive. As to `CC(C)COC(=O)c1ccc(N)cc1`, the result was inactive.

As to `CCN1CCC[C@H]1CNC(=O)c1c(OC)ccc(Br)c1OC`, the call was inactive.

As to `CC(C)(CO)[C@@H](O)C(=O)NCCCO`, the call was inactive. Consider `CCC(=O)c1c(O)cc(O)cc1O`, for which the compound was classed as inactive.
